ELG1 repair inh = inhibitors of ELG1-dependent DNA repair in HEK293T cells. hit rate 2.3% among 330,000. AID 504467. Potency, µM (series often up to 46.1 µM), hits mostly inhibitors. HEK293T ELG1-luciferase reporter, luminescence, 16 h; DNA damage induced by 5-fluorouridine; further: nearly all actives have a fitted effect of over 55% in size
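HEK293T cells expressing luciferase-tagged ELG1 (2,000/well) received 5-Fluorouridine plus compound or DMSO for 16 hr at 37 °C. Luciferase was read by ONE-Glo luminescence after 30 min at room temperature.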
TDP1 cell CPT = DT40-hTDP1 cell growth loss with CPT. chicken DT40 Tdp1-/-;hTDP1 cells + 20 nM CPT, ATP luminescence, 48 h. Potency, µM (doses to about 46.2 µM), usual class: inhibitors. hit rate 12% among 420,000. AID 686979; further: nearly all actives have a fitted effect of over 55% in size
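Chicken DT40 Tdp1-/- cells complemented with human TDP1, 400 cells/well, exposed to compounds plus 20 nM camptothecin for at least 48 h at 37 C; viability read as ATP content by CellTiter-Glo luminescence.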
Gal4-VP16 FLuc = Gal4-VP16 reporter inhibition counter-screen; hit rate 3.5% among 310,000; AID 2546; Potency, µM (series often up to 53.6 µM), most hits filed as inhibitors; Drosophila S2 Gal4-VP16 UAS-luciferase, luminescence, 20 h;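 further: Gal4-VP16 expression switched on by copper sulfate through the metallothionein promoter; nearly all actives have a fitted effect of over 50% in size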
DT40 TDP1 no CPT = qHTS for Inhibitors of human tyrosyl-DNA phosphodiesterase 1 (TDP1): qHTS in cells in absence of CPT; DT40 Tdp1-/- hTDP1 cells, no CPT, ATP luminescence, 48 h; Potency, µM (series often up to 46.2 µM), hits mostly inhibitors; hit rate 15% among 420,000; AID 686978, 2013; further: nearly all actives have a fitted effect of over 55% in size
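DT40 Tdp1-/-;hTDP1 cells, no CPT (DMSO vehicle only), 400 cells/well; compounds pin-transferred; ≥48 hr, 37 °C; CellTiter-Glo 30 min RT dark, luminescence read.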
RORg inh = blocks mouse ROR gamma transcriptional activity; Drosophila S2 Gal4-RORgamma UAS-luciferase reporter, 20 h; Potency, µM (titrated, usually from 53.6 µM), most hits filed as inhibitors; hit rate 5.4% among 310,000; P51450; further: nearly all actives have a fitted effect of over 60% in size
Target sequence (P51450 whole entry, looked up, the tested form may be a part): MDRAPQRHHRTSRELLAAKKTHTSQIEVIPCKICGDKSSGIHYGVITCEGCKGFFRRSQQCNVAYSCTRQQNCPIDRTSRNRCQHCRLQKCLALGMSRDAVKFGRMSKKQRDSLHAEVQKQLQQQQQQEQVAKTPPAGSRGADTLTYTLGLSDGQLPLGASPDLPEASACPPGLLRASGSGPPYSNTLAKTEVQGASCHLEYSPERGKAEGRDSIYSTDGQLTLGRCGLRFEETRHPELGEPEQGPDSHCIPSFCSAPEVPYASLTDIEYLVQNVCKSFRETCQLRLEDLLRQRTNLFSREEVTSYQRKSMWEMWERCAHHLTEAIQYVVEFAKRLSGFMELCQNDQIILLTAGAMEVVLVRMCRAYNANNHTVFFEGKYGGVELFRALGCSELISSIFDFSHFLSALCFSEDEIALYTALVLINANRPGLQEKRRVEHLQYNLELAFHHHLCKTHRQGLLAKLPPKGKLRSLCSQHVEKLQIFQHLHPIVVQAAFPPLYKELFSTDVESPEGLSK
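Drosophila Schneider cells stably carrying a metallothionein-driven Gal4 DBD–ROR gamma fusion and a UAS-Photinus luciferase reporter were exposed to compound for 1 hr, then induced with copper sulfate (700 uM final) for 20 hr at ambient temperature before luminescence reading.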
IL1B secr inh = blocks inflammasome-driven IL-1 beta release; THP-1 LPS/ATP IL-1B secretion, AlphaLISA, 16 h; active compounds read low; activity change, % at 57.5 µM; hit rate 4.7% among 360,000; in the data active means activity change below about -50%; inconclusive means mostly about -30% to -49%
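THP-1 cells pretreated 1 hr with compounds (up to 57.5 uM final), then stimulated with LPS (250 ng/mL final) plus ATP (1.25 mM final); secreted IL-1B measured by AlphaLISA after 16 hr, decreased signal indicating inhibition.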
Hits are given with their value; - = inactive; ? = inconclusive; . = no result given; ! = a repeat was not active; [ ] = remark or other dose. Shown are actives, neighbours in structure and some others; about 21% of the full set was active somewhere. Unless noted, the call rests on the fitted dose curve; in most records, active means well fitted curve in the direction sought with a large enough effect; inconclusive means small, poorly fitted or top-dose-only effect, or another doubt; inactive means no such curve, though single readings can be large; an effect the other way counts as inactive or inconclusive.

SMILES	ELG1 repair inh	TDP1 cell CPT	Gal4-VP16 FLuc	DT40 TDP1 no CPT	RORg inh	IL1B secr inh
COc1cccc(OC)c1OCCCCN1CCC(Cc2ccccc2)CC1	?	?	-	18.4µM	-	-77.1
CCOc1ccc(Cl)cc1-c1cc(C(=O)Nc2cc(OC)ccc2OC)[nH]n1	.	?	.	23µM	.	-
Cc1ccc(NS(=O)(=O)c2cccc(C(=O)N/N=C/c3ccc4c(c3)OCCO4)c2)c(C)c1	?	-	-	-	-	-
Cc1ccc(CNC(=O)c2ccc3c(c2)c(C)c(C)n3Cc2ccc(Cl)cc2)o1	.	?	.	5.17µM	.	.
Cc1ccc(SCCN2CCN(CCc3ccccc3)CCC2=O)cc1	-	16.4µM	-	16.4µM	-	-
C=CCn1c(SCCCc2ccccc2)nc2c1c(=O)[nH]c(=O)n2C	?	?	-	26µM	-	-
Cc1ccccc1CNC(=O)c1oc2c(c1C)-c1nn(Cc3ccc(Cl)cc3)cc1CC2	.	?	.	16µM	.	.
CS(=O)(=O)Nc1cccc(NC(=O)C2Cc3c(-c4cccc(C(N)=O)c4)ccnc3O2)c1 (stereo not drawn)	.	-	.	-	.	-
O=C(COc1ccc2c(c1)OCO2)NC12CC3CC(CC(C3)C1)C2	-	?	-	?	?	-
O=C1N/C(=N/NC(=O)c2cccc3ccccc23)S/C1=C\c1ccccc1OCc1ccccc1	?	?	?	?	0.631µM	-
CCOc1ccc(-c2nnc(NC(=O)CCCOc3cccc(C)c3)o2)cc1	?	?	?	?	6.3µM	-
Cc1cc(C)n(-c2cccc(CN3CCC(CO)(Cc4ccccc4)CC3)c2)n1	-	?	-	23µM	-	-71
CC(=O)Nc1ccc(S(=O)(=O)Nc2cccc(-c3csc(C)n3)c2)cc1	?	20.6µM	-	?	?	-
C=CCn1c(CSc2ccc(C)cc2)n[nH]c1=S	-	-	14µM	?	4µM	-
O=C(Nc1ccc(-c2cnco2)cc1)c1ccccc1	?	-	-	-	-	-71
Cn1cccc1C(=O)N1CCC[C@@]2(CCN(c3ncccn3)C2)C1	.	-	-	-	-	.
O=C(NCCCn1ccnc1)c1ccc(-c2cccc(Cl)c2Cl)o1	-	18.4µM	.	?	.	-
Cc1noc(C)c1C(=O)N1CCC[C@@]2(CCN(Cc3ccc(C#N)cc3)C2)C1	.	-	-	-	-	.
CC1(C(=O)Nc2cccc(C(F)(F)F)c2)Cc2c(-c3ccccc3)ccnc2O1 (stereo not drawn)	.	?	.	?	.	-
COc1ccc(C=CC(=O)c2ccc(OC)c(OC)c2)cc1O	.	15µM	.	18µM	.	-65
CS(=O)(=O)N1CCCCC1c1cc(C(=O)Nc2cccc3c2CCCC3)no1 (stereo not drawn)	.	15µM	.	9.2µM	.	-
COc1ccc(CC(=O)NC2CCN(CC(=O)N3CCCc4ccccc43)CC2)cc1OC	-	-	-	3.66µM	-	-
Cc1ccccc1OCC(=O)NCC(=O)OCc1cccc2ccccc12	.	-	.	-	.	.
Cn1c(C(=O)N2CCN(c3ccc(Cl)cc3)CC2)cc2c(=O)[nH]c3ccccc3c21	?	?	-	21µM	-	?
CCN1CCSc2ccc(C(=O)Nc3ccc(NC(C)=O)cc3)cc21	-	?	-	-	-	-
SMILES	ELG1 repair inh	TDP1 cell CPT	Gal4-VP16 FLuc	DT40 TDP1 no CPT	RORg inh	IL1B secr inh
CCCCc1ccc(S(=O)(=O)NC(=O)C2(C)CCN2C(=O)Cc2ccccc2)cc1 (stereo not drawn)	.	-	.	-	.	-
CCc1ccc(NC(=O)c2cc(=O)c3ccc(C)c(C)c3o2)cc1	.	4.1µM	.	3.3µM	.	.
CCN1CCN(c2ccc(S(=O)(=O)N3CCOCC3)cc2NC(=O)/C=C/c2ccc(OC)c(OC)c2)CC1	-	-	.	-	.	?
O=C(NCC1CC1)C1Cc2c(-c3cccc(F)c3)ccnc2O1 (stereo not drawn)	.	-	.	?	.	-
COc1cccc(CN2CCCC(C(=O)c3ccc4c(c3)OCO4)C2)c1O (stereo not drawn)	-	-	-	-	-	-
CC[C@]12c3[nH]c4ccccc4c3CCN1C(=O)C(CC(=O)NCc1ccc(OC)c(OC)c1)C[C@@H]2C(=O)N1CCN(C(=O)C2CC2)CC1 (stereo partly drawn)	-	-	.	?	.	-
O=C(c1ccc(COc2ccccc2Cl)o1)N1N=C(C(F)F)CC1(O)C(F)F (stereo not drawn)	-	23µM	?	16µM	-	?
CCOc1cc(-c2nc(C)c(C(C)=O)n2O)ccc1OCC(=O)Nc1ccccc1	-	?	-	?	?	-
NCc1csc(NC(=O)Nc2cccc(Cl)c2)n1	.	?	.	?	.	-
Cc1c(C(=O)NC2CCCCC2C)oc2ccccc12 (stereo not drawn)	?	?	5.6µM	?	11µM	-
Cc1ccc(-n2c(SCC(=O)NCc3ccccc3)nc3c([nH]c4ccccc43)c2=O)cc1	.	?	.	-	.	.
Cc1ccc2oc(C(=O)N(C)Cc3ccon3)c(C)c2c1	?	-	-	-	-	-
Cn1c(=O)n(Cc2ccccc2)c(=O)c2c1nc1n2CCN1c1ccccc1	.	-	.	-	.	.
Cc1[nH]n(-c2ccccc2)c(=O)c1C(c1ccc(C(=O)O)cc1)c1c(C)[nH]n(-c2ccccc2)c1=O	-	?	-	?	-	-
Cc1ccc(CN(C(=O)c2ccco2)C(C(=O)NC2CCCC2)c2cccnc2)cc1 (stereo not drawn)	-	-	-	-	-	-
CC(Sc1nc(-c2ccccc2)cc(C(F)(F)F)n1)C(=O)NCCN1CCOCC1 (stereo not drawn)	-	-	-	-	-	-
COc1ccc2nc(NC3=NC(c4ccccc4)CC(=O)N3)nc(C)c2c1 (stereo not drawn)	?	?	-	13µM	-	-
CC(Oc1ccc(Cl)cc1)C(=O)Nc1ccccc1N1CCOCC1 (stereo not drawn)	?	?	.	21µM	.	-
CCc1ccc(CNC(=O)c2cc(=O)[nH]c3ccc(S(=O)(=O)N4CCCCC4)cc23)cc1	.	-	.	-	.	.
Cc1c(/C=N/NC(N)=O)c2ccccn2c1C(=O)c1ccc(F)cc1	-	?	-	9.2µM	-	-70
CCOC(=O)c1c(NC(=O)C2C3CCC(O3)C2C(=O)O)sc(C)c1-c1ccc(C)cc1 (stereo not drawn)	-	-	-	-	-	-
Cc1cc(C)cc(N(C)S(=O)(=O)c2nnc(NC(=O)COc3ccc(C)c(C)c3)s2)c1	.	-	.	-	.	.
Cc1ccc(S(=O)(=O)N(C)C)cc1NC(=O)COc1ccccc1C(=O)Nc1ccccc1	?	13µM	.	9.2µM	.	-
Cc1c(CN2CCOc3c(cc(-c4ncc(C(F)(F)F)cc4Cl)cc3OCC3CCCO3)C2)cnn1C (stereo not drawn)	.	-[9.04 µM]	.	-	.	.
CC(C)CS(=O)(=O)c1oc(-c2ccc(F)cc2)nc1S(=O)(=O)c1ccccc1	.	0.41µM	.	0.46µM	.	.

Assay outcomes: PubChem BioAssay, National Center for Advancing Translational Sciences (NCATS)
